“And” between values parts separate entries of the source, which are not always exact repeats. Identical values can stand only once. Results filed as inconclusive are left out. Where a call stands in place of a potency, no number is given. The source made the active and inactive calls. Unless noted, calls follow the shape of the dose curve; as a rule, active = well fitted curve in the direction sought with a large enough effect; inconclusive = small, poorly fitted or top-dose-only effect, or another doubt; inactive = no such curve, though single readings can be large; an effect the other way counts as inactive or inconclusive.
Experiments:
[1] = Cell Viability - BJ (AID 421; calls by dose curve;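 also: potency is read from the fitted curve at half-maximal effect; cells exposed to compound for 40 hours at 37 °C before readout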); conditions: BJ fibroblast viability, qHTS
In short: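 Cytotoxicity in human BJ foreskin fibroblasts is scored as loss of cellular ATP after a 40-hour exposure, measured by luciferase luminescence. Controls are DMSO and 100 uM tamoxifen.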

[2] = Cell Viability - HepG2 (AID 433; calls by dose curve;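 also: potency is read from the fitted curve at half-maximal effect; cells exposed to compound for 40 hours; potency for ATP loss meaning cytotoxicity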); conditions: qHTS
In short: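 In this qHTS format, a 40 h, 37 °C compound incubation of HepG2 cells in complete medium precedes a 20 min CellTiter-Glo step at room temperature. Tamoxifen and doxorubicin serve as positive controls; Hill-equation fits yield AC50.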

[3] = Cell Viability - Mesenchymal (AID 546); conditions: mesenchymal cells viability, qHTS; activity change, negative = cytotoxicity: at 91.7 µM (top of the series);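 also: cells exposed to compound for 40 hours before reading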
In short: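 Human renal mesenchymal cells (glomerulus-derived), 1000 cells/well, 5 hr 37 °C pre-incubation; compound 40 hr, 37 °C; CellTiter-Glo, 20 min RT; luminescence; AC50 via Hill equation.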

[4] = Cell Viability - LYMP1-003 - Assay at 40 hr (AID 964); conditions: LYMP1-003 lymphoblastoid viability; series mostly up to 92.2 µM; also: nearly all actives have a fitted effect of over 60% in size
In short: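 Viability is taken as cellular ATP, read by CellTiter-Glo luminescence after 40 h of compound exposure at 37 C. Cells: human lymphoblastoid line LYMP1-003 at 2500/well; AC50 values derived by Hill-equation fitting of concentration-response data.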

[5] = Cell Viability - LYMP2-004 (AID 966); conditions: LYMP2-004 lymphoblastoid cell viability, qHTS; series mostly up to 92.2 µM; also: nearly all actives have a fitted effect of over 65% in size
In short: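 AC50 values come from Hill modelling of concentration-dependent loss of intracellular ATP, measured by CellTiter-Glo luminescence. Human LYMP2-004 lymphoblastoid cells (2500/well) were exposed to compound for 24 h at 37 C.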

[6] = Cell Viability - LYMP2-021 (AID 974); conditions: LYMP2-021 lymphoblastoid cells viability; series mostly up to 92.2 µM; also: nearly all actives have a fitted effect of over 55% in size
In short: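 AC50 values come from Hill-equation fits to CellTiter-Glo luminescence (ATP content), read after 24 hour compound exposure at 37 C of 2500 LYMP2-021 lymphoblastoid cells/well; tetraoctylammonium bromide as positive control.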

[7] = Cell Viability - LYMP2-025 (AID 976); conditions: LYMP2-025 lymphoblastoid cell viability; series mostly up to 92.2 µM
In short: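 Cytotoxicity read as loss of intracellular ATP (luciferase luminescence) after 24 h compound treatment at 37 C. Uses LYMP2-025 lymphoblastoid cells in 1536-well format; Hill-equation modelling gives AC50; tetraoctylammonium bromide as positive control.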

[8] = Cell Viability - LYMP2-002 (AID 977); conditions: LYMP2-002 lymphoblastoid cell viability, qHTS; series mostly up to 92.2 µM
In short: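 Human lymphoblastoid cells, 2500/well, complete medium; 5 h 37 C settle; compound 24 h 37 C; CellTiter-Glo, 30 min RT; luminescence. Decrease in ATP = cytotoxicity; AC50 via Hill equation.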

[9] = Cell Viability - LYMP2-008 (AID 980); conditions: LYMP2-008 lymphoblastoid cell viability, qHTS; series mostly up to 92.2 µM; also: nearly all actives have a fitted effect of over 60% in size
In short: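 Cytotoxicity determined from ATP-dependent luciferase luminescence (CellTiter-Glo) following 24 h compound exposure of human lymphoblastoid LYMP2-008 cells at 37 C. Concentration-response data fitted to the Hill equation to give AC50.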

[10] = Cell Viability - LYMP2-014 (AID 983); conditions: LYMP2-014 lymphoblastoid cells, viability qHTS; series mostly up to 92.2 µM; also: nearly all actives have a fitted effect of over 50% in size
In short: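 Intracellular ATP loss, read by luciferase luminescence, measures acute cytotoxicity after 24 h compound exposure of lymphoblastoid LYMP2-014 cells (2500/well, 37 C). Concentration-response data fitted to the Hill equation for AC50.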

[11] = Cell Viability - LYMP2-016 (AID 984); conditions: LYMP2-016 lymphoblastoid cell viability, qHTS; series mostly up to 92.2 µM; also: nearly all actives have a fitted effect of over 55% in size
In short: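 Concentration-dependent ATP depletion measured in LYMP2-016 lymphoblastoid cells, 24 h, 37 C; luciferase-based luminescent detection; Hill-equation AC50.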

[12] = Cell Viability - LYMP2-018 (AID 985); conditions: LYMP2-018 lymphoblastoid cells, viability (qHTS); series mostly up to 92.2 µM; also: nearly all actives have a fitted effect of over 50% in size
In short: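 Viability read as CellTiter-Glo luminescence (cellular ATP) after 24 hr compound exposure at 37 C of 2500 LYMP2-018 lymphoblastoid cells/well, pre-plated 5 hr. Hill-equation modelling gave AC50.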

[13] = Cell Viability - LYMP2-026 (AID 989); conditions: LYMP2-026 lymphoblastoid cell viability, qHTS; series mostly up to 92.2 µM; also: nearly all actives have a fitted effect of over 50% in size
In short: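 Cytotoxicity read as ATP-dependent luminescence (CellTiter-Glo, 30 min room temperature) after 24 h compound treatment at 37 C. LYMP2-026 lymphoblastoid line seeded at 2500 cells/well; AC50 derived by standard Hill equation.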

[14] = Cell Viability - LYMP1-002 - Assay at 40 hr (AID 994); conditions: LYMP1-002 lymphoblastoid cell viability; series mostly up to 92.2 µM; also: nearly all actives have a fitted effect of over 60% in size
In short: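 Cytotoxicity was read as loss of cellular ATP (CellTiter-Glo luminescence) after 40 hr compound exposure at 37 C of 2500 LYMP1-002 lymphoblastoid cells per well. Concentration-response data were fitted with the standard Hill equation to give AC50.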

[15] = qHTS assay for small molecule antagonists of retinoid X receptor alpha signaling (AID 588546; active = well fitted inhibition curve with a large enough effect in the signal ratio, with a control signal flat, not every such curve was filed as active; the % refers to the signal ratio;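 also: cells stimulated with 9-cis-retinoic acid as agonist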); conditions: HEK293T RXRa-UAS-bla, beta-lactamase ratio, antagonist mode; measured here: W530 green channel, cytotoxicity proxy
In short: (§1)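 Beta-lactamase reporter inhibition, read as CCF4 fluorescence ratio (ex 405, em 460/530 nm) after 2 h at RT. HEK293T UAS-bla cells, 2500/well, were stimulated with 9-cis-RA at 500 or 100 nM final alongside test compound for 18 h at 37 C.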

[16] = biological target: Retinoic acid receptor RXR-alpha (Homo sapiens) (UniProt P19793); assay: as above; conditions: HEK293T RXRa-UAS-bla, beta-lactamase ratio, antagonist mode
Retinoic acid receptor RXR-alpha (Homo sapiens), sequence (P19793 whole entry, looked up): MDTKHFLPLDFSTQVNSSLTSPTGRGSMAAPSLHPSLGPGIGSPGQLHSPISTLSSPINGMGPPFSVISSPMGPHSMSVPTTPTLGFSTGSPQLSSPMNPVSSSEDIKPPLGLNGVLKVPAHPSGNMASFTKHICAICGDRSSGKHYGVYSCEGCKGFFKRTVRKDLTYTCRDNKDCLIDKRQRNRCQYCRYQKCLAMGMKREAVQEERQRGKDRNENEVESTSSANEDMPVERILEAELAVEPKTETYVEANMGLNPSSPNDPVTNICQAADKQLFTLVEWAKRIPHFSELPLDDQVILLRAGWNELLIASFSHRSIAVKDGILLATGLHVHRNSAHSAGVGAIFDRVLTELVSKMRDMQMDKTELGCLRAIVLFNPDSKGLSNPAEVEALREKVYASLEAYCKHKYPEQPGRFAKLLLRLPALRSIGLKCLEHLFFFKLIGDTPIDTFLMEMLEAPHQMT
In short: as §1

[17] = qHTS assay for cell viability of HEK293 cells (AID 743288); conditions: ATP luminescence (CellTiter-Glo), 18 h; max response: stronger effect = lower value; also: nearly all actives have a fitted effect of over 50% in size
In short: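 HEK293, 18 h, 37 C, ATP luminescence. Cells at 2,000/well were allowed at least 5 h to settle before dosing; CellTiter-Glo developed 30 min at RT.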

[18] = Cell Viability - LYMP2-020 (AID 986); conditions: series mostly up to 92.2 µM; also: nearly all actives have a fitted effect of over 55% in size
In short: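 Cytotoxicity in qHTS format: luminescent ATP readout from CellTiter-Glo after 24 h compound exposure at 37 C in complete medium. LYMP2-020 lymphoblastoid cells were seeded at 2500/well; concentration-response data fitted to the Hill equation for AC50.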

[19] = Cell Viability - LYMP2-022 (AID 987); conditions: LYMP2-022 lymphoblastoid cell viability; series mostly up to 92.2 µM; also: nearly all actives have a fitted effect of over 55% in size
In short: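 Cytotoxicity read as decreased cellular ATP (CellTiter-Glo luminescence, 30 min room temperature) after 24 hours compound exposure of 2500 lymphoblastoid LYMP2-022 cells/well at 37 C. Concentration-response data fitted with standard Hill equation for AC50.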

[20] = qHTS assay for environmental chemicals that activate the Aryl hydrocarbon Receptor (AhR) signaling pathway (AID 651777); conditions: 1A2-DRE human hepatoma cells, luciferase, 24 h; activation: stronger effect = higher value; also: nearly all actives have a fitted effect of over 15% in size
In short: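 Concentration–response screening used 1,200 1A2-DRE cells per well, 24 hr compound exposure (37 C, 5% CO2), and One-Glo luminescence as the AhR-driven CYP1A2 reporter signal.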

Compound | Potency [1] | Potency [2] | Potency [3] | Potency [4] | Potency [5] | Potency [6] | Potency [7] | Potency [8] | Potency [9] | Potency [10] | Potency [11] | Potency [12] | Potency [13] | Potency [14] | max response [15] | max response [16] | max response [17] | Potency [18] | Potency [19] | activation [20]
COc1ccc(C(=O)Nc2ccccc2)cc1[N+](=O)[O-] | > 92 µM (inactive) | > 92 µM (inactive) | inactive | inactive | inactive | inactive | inactive | inactive | inactive | inactive | inactive | inactive | inactive | inactive | -10.5% | -8.72% (inactive) | -5.07% (inactive) |  |  | 
CC(C)COC(=O)COc1cc(Cl)c(Cl)cc1Cl | > 92 µM (inactive) | > 92 µM (inactive) | inactive | inactive | inactive | inactive | inactive | inactive | inactive | inactive | inactive | inactive | inactive | inactive | -2.2% | 8.47% (inactive) | 6.88% (inactive) | inactive | inactive | 1.79% (inactive)
CC(C)OCC1CO1 (stereo not given) | > 92 µM (inactive) | > 92 µM (inactive) | inactive | inactive | inactive | inactive |  | inactive | inactive | inactive | inactive | inactive | inactive | inactive | -11.4% | 1.98% (inactive) | -0.12% (inactive) | inactive | inactive | 0.457% (inactive)
C=Cc1cccc(C)c1 | > 92 µM (inactive) | > 92 µM (inactive) | inactive | inactive | inactive | inactive | inactive | inactive | inactive | inactive | inactive | inactive | inactive | inactive | -7.34% | -5.75% (inactive) | 2.72% (inactive) | inactive | inactive | -0.0469% (inactive)
Cc1ccc(N)cc1[N+](=O)[O-] | > 92 µM (inactive) | > 92 µM (inactive) | inactive | inactive | inactive | inactive | inactive | inactive | inactive | inactive | inactive | inactive | inactive | inactive | -2.06% | -2.5% (inactive) | 4.69% (inactive) | inactive | inactive | 0.886% (inactive)
CCCCCCCCOc1ccc(C(=O)O)cc1 | > 92 µM (inactive) | > 92 µM (inactive) | inactive | inactive | inactive | inactive | inactive | inactive | inactive | inactive | inactive | inactive | inactive | inactive | -3.84% | -6.4% (inactive) | 8.21% (inactive) | inactive | inactive | 8.38% (inactive)
OCC(CO)(CBr)CBr | > 92 µM (inactive) | > 92 µM (inactive) | inactive | inactive | inactive | inactive | inactive | inactive | inactive | inactive | inactive | inactive | inactive | inactive | 6.52% and -5.45% | 4.02% (inactive) and -1.76% (inactive) | -6.95% (inactive) and -8.44% (inactive) | inactive | inactive | 0.992% (inactive) and 2.31% (inactive)
CCCCC(CC)COC(=O)COc1ccc(Cl)cc1Cl (stereo not given) | > 92 µM (inactive) | > 92 µM (inactive) | inactive | inactive | inactive | inactive | inactive | inactive | inactive | inactive | inactive | inactive | inactive | inactive | 0.541% and -5.28% | 18.5% (inactive) and 4.05% (inactive) | -3.29% (inactive) and 2.38% (inactive) | inactive | inactive | 0.535% (inactive) and 1.47% (inactive)
CCCCCCc1ccc(-c2ccc(C#N)cc2)cc1 | > 92 µM (inactive) | > 92 µM (inactive) | inactive | inactive | inactive | inactive | inactive | inactive | inactive | inactive | inactive | inactive | inactive | inactive | -7.3% | -14.6% (inactive) | -6.02% (inactive) | inactive | inactive | 
CCCCNCC | > 92 µM (inactive) | > 92 µM (inactive) | inactive | inactive | inactive | inactive | inactive | inactive | inactive | inactive | inactive | inactive | inactive | inactive | -20.9% | 4.6% (inactive) | -3.61% (inactive) | inactive | inactive | -0.56% (inactive)
c1ccc(CSCc2ccccc2)cc1 | > 92 µM (inactive) | > 92 µM (inactive) | inactive | inactive | inactive | inactive | inactive | inactive | inactive | inactive | inactive | inactive | inactive | inactive | -3.11% | 1.24% (inactive) | 1.27% (inactive) | inactive | inactive | -0.759% (inactive)
COc1cc(-c2ccc(N=C=O)c(OC)c2)ccc1N=C=O | > 92 µM (inactive) | > 92 µM (inactive) | inactive | inactive | inactive | inactive | inactive | inactive | inactive | inactive | inactive | inactive | inactive | inactive | -13.8% | -6.94% (inactive) | -1.14% (inactive) and -5.75% (inactive) | inactive | inactive | 0.786% (inactive) and 6.25% (inactive)

From PubChem BioAssay (NCATS)
